Screens from PubChem BioAssay.
A selection: hits, their analogues and other compounds. The true share with any hit is near 8.1%.
PD-1 reverse act = activators reversing PD-1 mediated T-cell inhibition; 29,000 tested, under 10 active; primary human CD4 T cells, PD-L1 beads, CellTiter-Glo 96 h; activation, % (concentration not given with the values); call rule not given here;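 further: 0% = median vehicle wells and 100% = positive control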
MITF inh = blocks MITF activity | TRPM1 promoter luciferase, luminescence, 24 h | inhibition, % (test concentration not listed) | 0.28% of 37,000 active | AID 2240; in the data active means inhibition above about 85%; inconclusive means no clear call, values can overlap the other calls; inactive means below about 68%;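 further: human melanocyte line stably carrying TRPM1 promoter luciferase reporter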
Shh pathway inh = Sonic Hedgehog pathway inhibition | Shh-LIGHT2 Gli-luciferase reporter, 30 h | inhibition, % (concentration not given with the values) | 2.1% of 22,000 active | AID 2313;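 active means mean inhibition across valid replicates above about 65%, limit read from the data; inconclusive means mean under the limit, yet half or more replicates past it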;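 further: pathway switched on by Shh-conditioned medium diluted 1 in 25 in low serum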
NOMO-1 viab = STK33 inhibitor candidate reducing NOMO-1 cell viability; AID 2330; 7.5% of 37,000 active; inhibition, % (concentration not given with the values); NOMO-1 AML viability, CellTiter-Glo luminescence, 72 h; in the data active means inhibition above about 80%; inconclusive means no clear call, values can overlap the other calls
* hit, by the source's call; u = inconclusive; x = no result shown.

SMILES	PD-1 reverse act	MITF inh	Shh pathway inh	NOMO-1 viab
CCOc1ccc(NC(=O)Cn2cnc3scc(-c4ccc(C)cc4)c3c2=O)cc1	x	28	x	5
COc1cc(O)c2c(=O)cc(-c3ccc(OC)c(-c4c(O)cc(O)c5c(=O)cc(-c6ccc(O)cc6)oc45)c3)oc2c1	x	u	18	108*
c1ccc(-c2nc(C34CC5CC(CC(C5)C3)C4)co2)cc1	-1	-23	-29	99*
O=C(Oc1ccc2ccccc2c1)C1c2ccccc2Oc2ccccc21	1	0	-2	24
COc1cccc(Cc2nnc(-c3c(-c4ccccc4)noc3C)o2)c1	-1	16	x	35
CC(C)(C)c1nc2c(o1)NC(N)=C(C(N)=O)C2c1ccc(OCC#N)cc1 (centres undefined)	-12	1	17	49
Cc1ccc(OCC(=O)Nc2ncccn2)c(C)c1	0	-74	x	11
C[C@H](CO)N1C[C@H](C)[C@@H](CN(C)Cc2ccc(-c3ccccc3)cc2)Oc2ccc(NS(=O)(=O)c3ccc(Cl)cc3)cc2C1=O	-1	2	27	62
Oc1ccc(CNc2cccc(C(F)(F)F)c2)c2cccnc12	-4	26	u	104*
C[C@@H]1CN([C@@H](C)CO)C(=O)Cc2cc(NC(=O)Nc3cccc4ccccc34)ccc2O[C@@H]1CN(C)C(=O)Nc1ccc(C(F)(F)F)cc1	-6	24	28	107*
CC(Oc1ccc2ccccc2c1)C(=O)NN (centres undefined)	1	-10	x	21
C=C1C(=O)O[C@@H]2/C=C(\C)[C@@H](OC(=O)C(O)C(C)C)C/C=C(/C)C[C@@H](OC(=O)/C(=C/CO)CO)[C@@H]12 (some centres undefined)	-23	-5	-2	121*
CSc1sc(C(=O)/C=C/N(C)C)c(-c2ccccc2)c1C#N	0	-22	-8	13
C[C@@H]1CN([C@@H](C)CO)C(=O)c2cc(NC(=O)Nc3ccccc3)ccc2O[C@@H]1CN(C)C(=O)Nc1cccc2ccccc12	-5	-22	17	67
CC1CCC(C(C)C)C(=O)/C1=C/c1ccc(N(C)C)cc1 (centres undefined)	-1	-33	x	63
C[C@@H]1CN([C@@H](C)CO)C(=O)c2cccc(NC(=O)CCCCCC(=O)Nc3ccccc3N)c2O[C@H]1CN(C)Cc1ccc2c(c1)OCO2	-1	55	x	117*
COc1ccc(OC)c(-n2c(=S)[nH]c3cc(C(=O)NCc4ccc(F)cc4)ccc3c2=O)c1	0	4	77*	17
C[C@H](CO)N1C[C@H](C)[C@H](CN(C)Cc2ccc(C(=O)O)cc2)Oc2ccc(NC(=O)Nc3cccc4ccccc34)cc2CC1=O	1	-5	x	9
C[C@@H]1CN([C@@H](C)CO)C(=O)Cc2cc(NC(=O)NC3CCCCC3)ccc2O[C@@H]1CN(C)Cc1ccncc1	-1	-7	-22	-1
C[C@H](CO)N1C[C@H](C)[C@@H](CN(C)Cc2ccc(C(F)(F)F)cc2)Oc2c(NC(=O)Nc3ccc(F)cc3)cccc2C1=O	-2	21	-41	113*
COc1cc(COc2cc(N)c(Cl)cc2C(=O)CCC2CCN(CCNS(C)(=O)=O)CC2)cc(OC)c1	-18	-9	-47	143*
C[C@@H]1CN([C@@H](C)CO)C(=O)c2cc(NC(=O)C3CCCCC3)ccc2O[C@H]1CN(C)Cc1ccc(Oc2ccccc2)cc1	-1	28	25	100*
C[C@@H]1CN([C@@H](C)CO)C(=O)Cc2cc(NS(=O)(=O)c3ccc(F)cc3)ccc2O[C@@H]1CN(C)Cc1ccc(Cl)c(Cl)c1	x	3	18	96*
C[C@@H]1CN([C@H](C)CO)C(=O)Cc2cc(N(C)C)ccc2O[C@@H]1CN(C)Cc1ccc(Cl)c(Cl)c1	-2	-2	7	99*
C[C@H]1CN([C@@H](C)CO)C(=O)c2cc(NC(=O)Nc3cccc4ccccc34)ccc2O[C@H]1CN(C)Cc1ccc(C(F)(F)F)cc1	2	29	x	1
COc1ccc(C(=O)Nc2sc3c(c2C(=O)NC2CCS(=O)(=O)C2)CCCC3)cc1OC (centres undefined)	1	7	x	-3
